Assay results: PubChem BioAssay AID1458 (National Center for Advancing Translational Sciences (NCATS), 2008)
Out of some 210,000 compounds screened, about 5,900 (2.8%) were called active. Where a call stands in place of a potency, no number is given. Roughly 5% stayed inconclusive and do not appear here. This is one part of a sample in which actives are shown more often than they occur. Values without a mark were called inactive. Calls follow the shape of the dose curve; as a rule, active = well fitted activation curve with a large enough effect; inconclusive = small, poorly fitted or top-dose-only effect; inactive = no such curve, though single readings can be large or run the other way.

Test: qHTS Assay for Enhancers of SMN2 Splice Variant Expression; also: nearly all actives have a fitted effect of over 55% in size
Details: HEK293 SMN2-luciferase splicing reporter, luminescence, 30-36 h; series mostly up to 46.1 µM
Summary of the method: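 qHTS luciferase splicing reporter: luminescence rises when SMN2 exon 7 is included in transfected HEK293 cells. Compound exposure lasted 30-36 h at 37C, with 4.5 mM final sodium butyrate as control, followed by a ONE-Glo read.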
Potency is read from the fitted curve at half-maximal effect.

SMILES | Potency | activity change, positive = activation
COc1ccccc1NC(=O)c1sc2nc(C)c(C(=O)Nc3ccc(Cl)cc3)c(-c3ccc(Br)cc3)c2c1N | inactive | 
COc1ccc(C(CC(=O)c2ccccc2)S(=O)(=O)c2ccccc2)cc1 (stereo not given) | 12.6 µM (active) | 
COc1ccc(NC(=O)CNC(=O)Cn2ccc3ccccc3c2=O)c(OC)c1 | inactive | 
Nc1nonc1-c1noc(-c2ccc(Br)o2)n1 | inactive | 
Cc1cccc(NC(=O)CN(c2ccc(C(C)C)cc2)S(=O)(=O)c2c(C)nn(C)c2C)c1C | inactive | 
O=C(Nc1cc(C(F)(F)F)ccc1Cl)c1cc2nc(-c3ccc4c(c3)OCO4)cc(C(F)(F)F)n2n1 | inactive | 
COc1ccc(/C=C/C(=O)Nc2ccc3c(c2)OCCO3)cc1OC | inactive | 
COC(=O)c1ccc(CSc2ccccc2C)o1 | 8.91 µM (active) | 
COc1ccc(-c2nc3c(c(SCC(=O)Nc4ccc(C(=O)O)cc4)n2)Cc2ccccc2O3)cc1 | inactive | 
Fc1cccc(-n2ncc3c2ncn2nc(-c4ccccc4Cl)nc32)c1 | inactive | 
O=c1[nH]c(CN2CCOCC2)nc2cc(Cl)ccc12 | inactive | 
Cn1c(=O)c2c(nc(Oc3ccc(C#N)cc3)n2Cc2ccc(Cl)cc2Cl)n(C)c1=O | inactive | 
CCCCOC(=O)CSc1ncnc2sc3c(c12)CCC(C)C3 (stereo not given) | inactive | 
NC(=O)c1sc(-c2ccsc2)cc1N | inactive | 
COc1cccc(OCC(=O)NNC(=O)c2cnccn2)c1 | inactive | 
Cc1sc2ncn(CC(=O)N3CCN(c4ccc(F)cc4)CC3)c(=O)c2c1S(=O)(=O)N1CCN(c2ncccn2)CC1 | inactive | 
Cc1ccc(-n2c(C)cc(C(=O)CSc3nnc4ccccn34)c2C)cc1 | 2.24 µM (active) | 
Oc1ccccc1N1CCN(C(=S)NCc2ccccc2)CC1 | inactive | 
Cc1ccc2nc(COc3ccc(N(C)S(=O)(=O)c4ccccc4)cc3)cc(=O)n2c1 | inactive | 
COc1ccc(-c2csc(N3CCN(Cc4ccc5c(c4)OCO5)CC3)n2)cc1 | inactive | 
CCOc1ccc(-c2n[nH]c3c2C(c2ccccc2OC)N(c2ccc(Br)cc2)C3=O)cc1 (stereo not given) | inactive | 
C/C(=N\Nc1ncc(Cl)cc1Cl)c1cccs1 | 11.2 µM (active) | 
COC(=O)c1nc2ccccc2s1 | inactive | 
COc1ccc(NC(=O)CCc2nnc3n(CC(C)C)c(=O)c4ccccc4n23)cc1OC | inactive | 
O=C(CCCCn1c(=O)c2ccccc2n(CC(=O)Nc2cccc(C(F)(F)F)c2)c1=O)NCc1ccc2c(c1)OCO2 | inactive | 
O=C(c1cccc(C(=O)N2CCc3ccccc32)n1)N1CCc2ccccc21 | inactive | 
Cc1cc(C)nc(N2CCC(C(=O)Nc3ccc4c(c3)OCCO4)CC2)n1 | inactive | 

SMILES | Potency | activity change, positive = activation
COc1cc(OC)c(C(=O)Nc2ccc(N(C)C)cc2)cc1OC | inactive | 
CCS(=O)(=O)n1nc(-c2ccccc2)nc1SCc1ccccc1 | 22.4 µM (active) | 
C[N+](C)(C)CCNC(=O)c1c(O)c2c([nH]c1=O)CCCC2 | inactive | 
CCOc1ccc(/C=N/Nc2nncc(-c3ccccc3)n2)cc1OC | inactive | 
CC(C)(C)c1csc(NC2=NS(=O)(=O)c3ccccc32)n1 | 8.91 µM (active) | 
CCSc1nnc(NC(=O)c2ccc(C)cc2)s1 | 14.1 µM (active) | 
CCOc1ccc(CNC(=O)C2CCN(c3nnc(-n4cccc4CNc4ccc(C)cc4)s3)CC2)cc1OC | inactive | 
Cc1cc2nc(SCCN3CCOCC3)[nH]c2cc1C | 14.1 µM (active) | 
C#CC(C)(CC)NC(=O)Cn1nnc(-c2ccc(OCc3c(F)cccc3Cl)cc2)n1 (stereo not given) | inactive | 
O=c1c2ccccc2nc(N/N=C/c2ccccc2)n1O | inactive | 
CCC(C)[C@@H](N)C(=O)O (stereo not given in full) | inactive | 
CCCCNC(=O)c1cc(-c2ccc(Cl)c(Cl)c2)on1 | inactive | 
COc1ccc(/C=N\NC(=O)c2sc(N)nc2C)cc1OC | inactive | 
COc1ccccc1CC(=O)Nc1ccc(F)cc1F | inactive | 
O=C(NCCC1=CCCCC1)c1ccc2c(c1)N(Cc1ccccc1F)C(=O)c1ccccc1S2(=O)=O | inactive | 
CCC(=O)NC(=Nc1nc2ccccc2s1)NC(=O)CC | 10 µM (active) | 
Cc1nn(CC(=O)N2CCN(c3cccc(C(F)(F)F)c3)CC2)c(=O)c2cc3sccc3n12 | inactive | 
Cc1ccc(S(=O)(=O)N(C)CC(=O)NC2CCCC2)cc1 | inactive | 
O=C(Nc1ccc2c(c1)OCCO2)C1CCCN(c2ncccn2)C1 (stereo not given) | 3.98 µM (active) | 
O=c1ccn([C@@H]2O[C@H](COP(=O)(O)OP(=O)(O)OP(=O)(O)O)[C@@H](O)[C@H]2O)c(=O)[nH]1 | inactive | 
Cc1csc(NC(=O)Nc2ccccc2[N+](=O)[O-])n1 | 5.62 µM (active) | 
CCCCOc1ccc(-c2nnc(-c3ccco3)o2)cc1 | 14.1 µM (active) | 
c1ccc2sc(SCCSc3nc4ccccc4s3)nc2c1 |  | -8.26% [at 9.22 µM]
COc1ccc(C(=O)CSc2nnc(COc3ccccc3)n2Cc2ccco2)cc1 | inactive | 
Cc1ccc(-c2csc(NC(=O)Cc3cccs3)n2)cc1C | inactive | 
O=C(NCCc1ccccc1)c1ccc(NC2=NC3CS(=O)(=O)CC3S2)cc1 (stereo not given) | inactive | 
CCOc1cc(C)c(Cl)cc1S(=O)(=O)n1nnc2ccccc21 | 17.8 µM (active) | 

SMILES | Potency | activity change, positive = activation
Cc1ccc(-n2nc(CO)c(C(=O)NCCc3ccccc3)n2)cc1 | inactive | 
COC(=O)c1sc(NC(=O)c2csc3c2CCCC3)nc1C | 2.51 µM (active) | 
Cc1cc(C)c2oc(C(=O)Nc3ccc(S(=O)(=O)N4CCCCCC4)cc3)cc(=O)c2c1 | inactive | 
O=C(Nc1nc2ccccc2s1)c1ccc2c(c1)OCO2 | 0.355 µM (active) | 
CC(C)c1nc(-c2ccccn2)no1 | inactive | 
Cc1ccc(-c2cn3cc(C)ccc3n2)cc1 | inactive | 
Cc1cccc(N2CCN(c3c(CN4CCCC4)c(=O)oc4ccccc34)CC2)c1C | inactive | 
COc1ccc(/C=N/NC(=O)c2cccc(C(F)(F)F)c2)cc1 | inactive | 
COc1cccc2sc(Nc3nc(C)c(C(C)=O)s3)nc12 | 7.94 µM (active) | 
CCCCOc1ccc(C(=O)Nc2cccc(-c3nc4ccccc4o3)c2C)cc1 | inactive | 
CCOc1ccc2oc(=O)cc(CN3CCN(C(=O)c4ccc(F)cc4)CC3)c2c1 | inactive | 
Cc1cc(NC(=O)CC(C)C)cc(-c2nc3ncccc3o2)c1O | inactive | 
CC(=O)c1sc(NC(=O)C2=NN(c3ccccc3)C(=O)CC2)nc1C | inactive | 
O=c1cc(CSc2ccc(Cl)cc2)nc(N2CCOCC2)[nH]1 | inactive | 
O=C(Nc1ccccc1)c1cc2ccccc2[nH]1 | 11.2 µM (active) | 
CCS(=O)(=O)N1Cc2ccccc2CC1C(=O)Nc1nc2ccc(F)cc2s1 (stereo not given) | 14.1 µM (active) | 
COc1ccc(-n2nc(C(=O)NCCc3ccc(Cl)cc3)c3c4ccccc4n(C)c3c2=O)cc1Cl | inactive | 
COc1ccc(OC)c(NC(=O)/C=C/c2ccc(C)o2)c1 | inactive | 
C=C1O[C@@](CO)(n2cnc3c(N)ncnc32)[C@H](O)[C@@H]1O | inactive | 
COc1ccc(-c2csc(Cc3nc(O)cs3)n2)cc1 | 11.2 µM (active) | 
C=CCN(c1ccc(C(=O)Nc2cc(C)cc(C)c2)cc1)S(C)(=O)=O | inactive | 
CC(C)Cn1c(C2CC(=O)N(c3ccccc3Cl)C2)nc2ccccc21 (stereo not given) | inactive | 
COc1c(C)cccc1C(=O)Nc1cc(Cl)ccc1N1CCOCC1 | inactive | 
O=C(Nc1nc(-c2ccncc2)cs1)C1COc2ccccc2O1 (stereo not given) | inactive | 
COc1ccc(C(=O)Nc2ccc(S(=O)(=O)NC(C)C)cc2)cc1 | inactive | 
COc1ccc(OC)c(NC(=O)C2CCN(S(=O)(=O)c3ccc(C)cc3)CC2)c1 | inactive | 
Cc1ccccc1C(=O)Nc1ccc(N2CCCCCC2)cc1 | 12.6 µM (active) | 

SMILES | Potency | activity change, positive = activation
COc1cc(/C=C2/C(=O)ON=C2C)ccc1OCc1ccccc1F | inactive | 
NS(=O)(=O)c1ccc(Nc2nc(-c3ccccc3)cs2)cc1 | inactive | 
COc1ccc2nc(Nc3nc(-c4cc5ccccc5oc4=O)cs3)sc2c1 | inactive | 
COc1ccc(CNc2nc(-c3ccc(Cl)cc3)nn2C(=O)c2ccccc2)cc1 | inactive | 
CCN(CC)c1ccc(/C=N/Nc2nc(C)cc(C)n2)c(O)c1 | inactive | 
CCc1nc2c(cnn2-c2ccc(C)cc2)c(=O)n1-c1ccc(C)cc1 | inactive | 
CC(=O)Nc1ccc(C(=O)Nc2nc(-c3cc(C)n(Cc4ccccc4)c3C)cs2)cc1 | inactive | 
Cc1cc(-n2nc(C)cc2C)n2nc(C)c(-c3ccccc3)c2n1 | inactive | 
CCOC(=O)/C(C#N)=C/c1ccc(OCC(=O)Nc2ccccc2)c(OC)c1 | inactive | 
CCc1nn(CCCC(=O)NCc2ccccc2OC)c(=O)c2cc3occc3n12 | inactive | 
CCOc1ccccc1NC(=O)CSc1ncc(S(=O)(=O)c2ccc(C(C)(C)C)cc2)c(=O)[nH]1 | inactive | 
O=C1CC(c2ccc(F)cc2F)c2cc3c(cc2N1)OCO3 (stereo not given) | inactive | 
COc1ccc(-c2nc3ccccc3o2)cc1NC(=O)c1cc([N+](=O)[O-])ccc1N1CCOCC1 | inactive | 
Cc1ccc(C)c(Cn2c(CCCNC(=O)C3CCCCC3)nc3ccccc32)c1 | inactive | 
CCOc1ccc2nc(N3CCCC(C(=O)Nc4cc(C)ccc4C)C3)sc2c1 (stereo not given) | 14.1 µM (active) | 
O=C(Nc1nc(-c2ccc(-c3ccccc3)cc2)cs1)c1cnccn1 | inactive | 
Cc1nnc(C)n1/N=C/c1ccc(C(C)C)cc1 | inactive | 
Cc1cccc(CSc2nnc(NC(=O)CSc3nnc(C)s3)s2)c1 | inactive | 
CCSc1nnc(NC(=O)Cc2ccccc2OC)s1 | inactive | 
OC(COc1ccc2ccccc2c1)CN1CCOCC1 (stereo not given) | 14.1 µM (active) | 
CCOc1ccc(CNC(=O)c2cccc(Nc3nc4ccccc4n4nnnc34)c2)cc1OC | inactive | 
CCOc1ccc(-c2cc3nc(C4CCN(C(=O)OC(C)(C)C)CC4)c(C(=O)Nc4ccc(C(=O)OC)cc4)cn3n2)cc1 | inactive | 
COc1ccc(/C=N/Nc2nc3ccccc3o2)cc1OC | 6.31 µM (active) | 
CC(C)c1ccc(NC(=O)CN(C)S(=O)(=O)c2ccc3c(c2)c(=O)n(C)c(=O)n3C)cc1 | inactive | 
